A collection of fitness landscapes (doi:10.1126/science.1257360)
Over roughly 140,000 sequences, “enrichment ratio after two sorts for PhoP signalling” has its median near 0; the highest 2% begin near 11. This is one part of a sample in which the highest values are shown more often than they occur.

B1: PhoQ; a variant is named by its letters at X, in order, P23837 (parent)
chain: MKKLLRLFFPLSLRVRFLLATAAVVLVLSLAYGMVALIGYSVSFDKTTFRLLRGESNLFYTLAKWENNKLHVELPENIDKQSPTMTLIYDENGQLLWAQRDVPWLMKMIQPDWLKSNGFHEIEADVNDTSLLLSGDHSIQQQLQEVREDDDDAEMTHSVAVNVYPATSRMPKLTIVVVDTIPVELKSSYMVWSWFIYVLSANLLLVIPLLWVAAWWSLRPIEALAKEVRELEEHNRELLNPATTRELTSLVRNLNRLLKSERERYDKYRTTLTDLTHSLKTPLXXLQXXLRSLRSEKMSVSDAEPVMLEQISRISQQIGYYLHRASMRGGTLLSRELHPVAPLLDNLTSALNKVYQRKGVNISLDISPEISFVGEQNDFVEVMGNVLDNACKYCLEFVEISARQTDEHLYIVVEDDGPGIPLSKREVIFDRGQRVDTLRPGQGVGLAVAREITEQYEGKIVAGESMLGGARMEVIFGRQHSAPKDE

Variants of: B1
Assay: enrichment ratio after two sorts for PhoP signalling (ratio (wild type AVST 3.29)); higher = more functional
Conditions: with PhoP (E. coli)

| Variant | enrichment ratio |
| --- | --- |
| HDWN | ≤ 0.25 |
| LGQF | ≤ 0.25 |
| TLMP | ≤ 0.25 |
| DGEM | ≤ 0.25 |
| EYIG | ≤ 0.25 |
| LWNR | ≤ 0.25 |
| GEFD | ≤ 0.25 |
| SQIR | ≤ 0.25 |
| MDDP | ≤ 0.25 |
| TTHF | 11.8 |
| RIMF | ≤ 0.25 |
| QVHF | 0.315 |
| QVDF | 15.1 |
| TTEL | 16.6 |
| TTPA | ≤ 0.25 |
| THMF | 9.68 |
| TTMF | 20.9 |
| YTEL | ≤ 0.25 |
| TTPS | ≤ 0.25 |
| NVDF | ≤ 0.25 |
| TTYI | 6.16 |

| Variant | enrichment ratio |
| --- | --- |
| PVYQ | ≤ 0.25 |
| GLRF | ≤ 0.25 |
| VHDP | ≤ 0.25 |
| NRQL | ≤ 0.25 |
| DQAF | ≤ 0.25 |
| KQIG | ≤ 0.25 |
| WLRY | ≤ 0.25 |
| TTAF | 14 |
| YTAF | ≤ 0.25 |
| THDF | 11.6 |
| SHDF | ≤ 0.25 |
| TTQF | 22.7 |
| NHDF | ≤ 0.25 |
| GTQF | ≤ 0.25 |
| STWN | ≤ 0.25 |
| YTWN | ≤ 0.25 |
| LTAF | ≤ 0.25 |
| TTWN | 15.1 |
| YTQF | ≤ 0.25 |
| RKCR | ≤ 0.25 |
| QNKW | ≤ 0.25 |

| Variant | enrichment ratio |
| --- | --- |
| YVTW | ≤ 0.25 |
| DWIG | ≤ 0.25 |
| ERDP | ≤ 0.25 |
| VGHC | ≤ 0.25 |
| NFWG | ≤ 0.25 |
| KTWY | ≤ 0.25 |
| TTWS | 11.9 |
| YTWS | ≤ 0.25 |
| YTSA | ≤ 0.25 |
| TTWI | 9.7 |
| WIYN | ≤ 0.25 |
| TTYN | 12.5 |
| TTGL | 12.3 |
| KSYN | ≤ 0.25 |
| YTGL | ≤ 0.25 |
| STGL | 9.48 |
| KQSA | ≤ 0.25 |
| TTSA | 11.5 |
| IEKA | ≤ 0.25 |
| RHPA | ≤ 0.25 |
| PCEP | ≤ 0.25 |

| Variant | enrichment ratio |
| --- | --- |
| MEYV | 5.49 |
| WFPG | ≤ 0.25 |
| TMFD | ≤ 0.25 |
| AHCM | 9.33 |
| THSS | 8.94 |
| AKKL | ≤ 0.25 |
| YGCL | 2.74 |
| YHQH | ≤ 0.25 |
| TTGF | 17.1 |
| LTGF | ≤ 0.25 |
| TTHN | 15.7 |
| WIMF | ≤ 0.25 |
| YTHN | ≤ 0.25 |
| NVHI | ≤ 0.25 |
| CTMF | 25.7 |
| KSHN | ≤ 0.25 |
| TTHI | 11.5 |
| YTHI | ≤ 0.25 |
| YTGF | ≤ 0.25 |
| YTMF | 5.8 |
| WRNH | ≤ 0.25 |
